37 molecules from PubChem BioAssay (NCI) can be followed below.

The panel holds about 83,000 compounds, 20% with a hit somewhere; the sample as a whole holds those more often.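 Compound tested at a single concentration for 48 hours in 96-well plates; a percent growth value below 10 was scored as active.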 Values without a mark were called inactive. Calls of active or inactive are those of the source.

One test has as its system NCI-H23 lung. Kind of test: NCI-60 one-dose screen, 48 h (100 = growth as untreated, 0 = no growth, -100 = all killed). To be noted: 10 µM unless noted.
On to `C/C(CC(C)(C)N1CC1)=N\NC(=O)Nc1cccc2ccccc12`, for which the growth is 68%.

On to `C[C@]12CCc3sc(-c4ccccc4O)nc3C1=CC[C@@H]1[C@@H]2CC[C@]2(C)C(=O)CC[C@@H]12`, for which the growth is 103%. Still for that read-out and setting: with `CC[C@H](C)[C@H](NC(=O)[C@H]1CCCCN1C)C(=O)N(C)[C@H](CC(=O)c1nc(C(=O)N[C@@H](Cc2ccccc2)C[C@H](C)C(=O)O)cs1)C(C)C` the figure was 93.2%; with `COc1cccc(/C=C/[N+](=O)[O-])c1`, 43.3%. Same read-out and setting: for `O=C1CC2(CC3(Cl)C(Cl)=C(Cl)C2(Cl)C3(Cl)Cl)C(=O)O1` (centres undefined) the value was 96.8%; for `CC12CCC3C(CCC4=CC(=O)CCC43CF)C1CCC2=O` (centres undefined), 106%.

Consider `Nc1ccc(-c2nc3cc(F)ccc3[se]2)cc1F`, for which the growth was 33.9%.

The test system of another test is NCI-H226 lung. The test is described as above. To be noted: 10 µM unless noted.
Take `COc1cc2c(=O)n(C3CCCCCCC3)c3c4cc[nH]c4ncc3c2cc1OC`: the growth was 17.8%. Still for that read-out and setting: with `C1CCC([PH+](C2CCCCC2)C2CCCCC2[PH+](C2CCCCC2)C2CCCCC2)CC1.[Au].[CH-]1CCCCC1CC1CCCC[N-]1` (centres undefined) the figure was -50.6% (active); with `CCCCN1CCCC[C@@H]1C(=O)N[C@H](C(=O)N(C)[C@H](C[C@@H](OC(C)=O)c1nc(C(=O)NC2CCC(C(=O)OC)CC2)cs1)C(C)C)C(C)C` (some centres undefined), 71.8%. On the same count and under the same terms, with `CS(=O)(=O)CCN1CC2CCCC(C2)C1` the figure was 121%. On to `COC(=O)[C@@H](C)C[C@H](Cc1ccccc1)NC(=O)c1nc([C@@H](C[C@H](C(C)C)N(C)C(=O)[C@@H](NC(=O)[C@H]2CCCCN2C)C(C)C)OC(C)=O)sc1C(C)C`, for which the growth is 52.4%.

Regarding `C=CC[Se]C(=O)c1ccccc1OC(C)=O`, the growth was 28.1%.

Take `CC(C)[C@@H]1NC(=O)[C@]2(C)CSC(=N2)c2csc(n2)CNC(=O)C[C@@H](/C=C/CCS)OC1=O`: the growth is 0.257% (active).

On to `Clc1cccc(Cl)c1Cl`, for which the growth was 101%.

With `O=C(CC1(O)C(=O)Nc2ccc(Cl)cc21)c1ccc(C(=O)NCC2CCC3(CC2)OOC2(CCCCC2)OO3)cc1` (centres undefined), the growth is 53.3%. The same measure, in the same setting: for `COc1ccc(C(O)(C(=O)O)c2ccc(OC)cc2)cc1` the value was 116%; for `CCn1c2ccccc2c2cc(C(=O)c3ccc(C)c4ccccc34)ccc21`, 32.8%; for `COC(=O)[C@]12CCC(C)(C)C[C@H]1[C@H]1C(=O)C[C@@H]3[C@@]4(C)C[C@@]5(CC(C)(C)[C@@H]4CC[C@@]3(C)[C@]1(C)CC2)OO[C@@](C)(C(F)(F)F)O5`, 86.5%. Turning to `CC[C@]12C=CCN3CC[C@@]4(c5ccc(OC)cc5N(C)[C@H]4[C@@](O)(C(=O)OC)[C@@H]1OC(=O)CCCC[P+](c1ccccc1)(c1ccccc1)c1ccccc1)[C@@H]32`, the growth was 15.1%.

Turning to `CCCCCCCCOC(=O)CCN1CC1`, the growth was 93.5%. Turning to `CC1[C@H](C)OC(=O)CC(O)CC(O)CC(O)CCC(O)C(O)C[C@]2(O)CC(O)C(C(=O)O)C(CC(OC3O[C@H](C)[C@@H](O)[C@H](N)[C@@H]3O)/C=C/C=C/C=C/C=C/CC/C=C/C=C/[C@H](C)[C@H]1O)O2` (some centres undefined), the growth was 99.1%. Regarding `c1cc2c(c3c1CCNC3)OCO2`, the growth was 103%. `Cc1ccc(N2COOC3(OOC2)C2CC4CC(C2)CC3C4)cc1`: the growth was 108%. The same measure, in the same setting: with `O=C(CC1(O)C(=O)N(Cc2ccccc2)c2ccc(Br)cc21)c1ccc(C(=O)NCC2CCC3(CC2)OOC2(CCCCC2)OO3)cc1` (centres undefined) the figure was -33% (active). `C[C@@H]1C[C@@]2(C)[C@@H](CC[C@@H]3[C@@H]2CC[C@]2(C)C(=O)CC[C@@H]32)CC1=O`: the growth is 102%. Regarding `CCN(CC)c1ccc2c(c1)OC(N)=C(C#N)C2c1cc(OC)c2c(c1)OCO2` (centres undefined), the growth is 29%. As to `O=P(Oc1ccc(Cl)cc1)(N1CC1)N1CC1`, the growth is 87.8%. The same measure, in the same setting: for `O=[N+]([O-])c1cc(I)cc([N+](=O)[O-])c1` the value was 115%; for `CC(=O)O[C@H](C[C@H](C(C)C)N(C)C(=O)[C@@H](NC(=O)[C@H]1CCCCN1C)C(C)(C)C)c1nc(C(=O)N[C@@H](Cc2ccccc2)C[C@H](C)C(=O)O)cs1`, 61.4%; for `CC[C@H](C)[C@H](NC(=O)[C@H]1CCCCN1C)C(=O)N(C)[C@H](C[C@@H](O)c1nc(C(=O)N[C@@H](Cc2ccccc2)C[C@H](C)C(=O)O)cs1)C(C)C`, 99%. Still for that read-out and setting: for `CN1CCC(O)(c2ccc(F)cc2)C(C(=O)c2ccc(F)cc2)C1` (centres undefined) the value was 108%. Turning to `O=C1NC(=O)C(=Cc2cccn2CCCCCn2c3ccccc3c(=O)c3ccccc32)C(=O)N1`, the growth was 99.1%. In the case of `COC(=O)[C@@H](C[C@H](Cc1ccccc1)NC(=O)c1csc([C@@H](C[C@H](C(C)C)N(C)C(=O)[C@@H](NC(=O)[C@H]2CCCCN2C)C(C)C)OC(C)=O)n1)NC(=O)OCc1ccccc1`, the growth was -36.8% [9.5 µM] (active). The same measure, in the same setting: with `CN(C)CCCOc1ccc2c(c1)c(C(=O)C(=O)NCCO)cn2Cc1ccccc1` the figure was 103%. The same measure, in the same setting: with `COc1cc(C=Nc2cc(Cl)cc(Cl)c2)ccc1N(CCCl)CCCl` the figure was 76.4%; with `CCOC(=O)N[C@H]1CCc2c(Br)c(OC)c(OC)c(OC)c2-c2ccc(SC)c(=O)cc21`, 10.3%. On to `C/C(CC(C)(C)N1CC1)=N\NC(=O)Nc1cccc2ccccc12`, for which the growth is 56.4%. On the same count and under the same terms, with `C[C@]12CCc3sc(-c4ccccc4O)nc3C1=CC[C@@H]1[C@@H]2CC[C@]2(C)C(=O)CC[C@@H]12` the figure was 108%; with `CC[C@H](C)[C@H](NC(=O)[C@H]1CCCCN1C)C(=O)N(C)[C@H](CC(=O)c1nc(C(=O)N[C@@H](Cc2ccccc2)C[C@H](C)C(=O)O)cs1)C(C)C`, 92.3%; with `COc1cccc(/C=C/[N+](=O)[O-])c1`, 65.2%. In the case of `O=C1CC2(CC3(Cl)C(Cl)=C(Cl)C2(Cl)C3(Cl)Cl)C(=O)O1` (centres undefined), the growth was 110%. On the same count and under the same terms, with `CC12CCC3C(CCC4=CC(=O)CCC43CF)C1CCC2=O` (centres undefined) the figure was 111%; with `Nc1ccc(-c2nc3cc(F)ccc3[se]2)cc1F`, -13.2% (active).
